# Experimental data reported in PubChem BioAssay.
# The source made the active and inactive calls. Unless noted, the rule behind the calls is not given here.
# Legend:
# [1] = tested on: Wnt5a (protein binding on small-molecule microarray); assay: small molecules binding Wnt5a protein – biophysical, small-molecule microarray, 635/667 nm fluorescence, primary screen (AID 1142); details: 635 nm fluorescence, higher = more signal;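 note: fluorescence read at 667 nm with signal to noise per printed feature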
# [2] = ATP-based viability of Huh7 replicon cells – cell-based, CellTiter-Glo luminescence, basal, 48 h, cytotoxicity control for HCV replication inhibitor project, primary screen (AID 1143); details: higher = more signal, called active from +8 up or from −8 down;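 note: Huh7 hepatoma cells carrying a hepatitis C replication reporter with no stimulus; test concentration not given here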
# [3] = Pseudomonas biofilm growth suppression – PAO1 strain, BacTiter-Glo luminescence, LB-PBS, primary screen (AID 1144); details: P. aeruginosa PAO1 biofilm, 12 h, higher = more signal
# [4] = basal CRE-LacZ reporter activity in PC12 – cell-based, unstimulated, primary screen (AID 1145); details: no forskolin, luminescence, 4.5 h, higher = more signal, called active from +8 up or from −8 down
# [5] = forskolin-driven CRE-LacZ activity in PC12 – cell-based, CRE-LacZ reporter, forskolin-stimulated, primary screen (AID 1146); details: luminescence, 4.5 h, higher = more signal, called active from +8 up or from −8 down;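 note: PC12 cells with 6xCRE LacZ reporter stimulated by forskolin 10 µM; beta-galactosidase reporter signal reflecting CREB driven transcription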
# [6] = target: Streptavidin (Streptomyces avidinii) (UniProt P22629); assay: compounds binding control protein streptavidin – biophysical, small-molecule microarray, 635/667 nm fluorescence, artefact control for SMM compound annotation, primary screen (AID 1147); details: higher = more signal;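 note: signal reflects streptavidin binding to arrayed compounds as a control protein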
# [7] = probe aInhba binding on compound microarray – biochemical, small-molecule microarray, 635/667 nm fluorescence, primary screen (AID 1148); details: higher = more signal;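 note: score merges 667nm spot fluorescence with signal-to-noise for antibody binding to printed compounds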
# Torsin-1A (Homo sapiens) [8] = target: Torsin-1A (Homo sapiens) (UniProt O14656); assay: TOR1A wild-type binding on microarray – cell lysate, small-molecule microarray, lysate, 635/667 nm, primary screen (AID 1149); details: COS7 hTOR1A-WT lysate, 635 nm fluorescence, higher = more signal
# Torsin-1A (Homo sapiens) [9] = target: Torsin-1A (Homo sapiens) (UniProt O14656); assay: torsin A mutant lysate binding on microarrays – cell lysate, small-molecule microarray, COS7 lysate, 635/667 nm fluorescence, primary screen (AID 1150); details: COS7 hTOR1A mutant lysate, 635 nm fluorescence, higher = more signal;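 note: score pools 667 nm emission and signal to noise measuring lysate protein binding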
# [10] = tested on: Sonic hedgehog protein (Shh); assay: Sonic hedgehog microarray binding compounds – biochemical, small-molecule microarray, 635/667 nm fluorescence, primary screen (AID 1151); details: 635 nm fluorescence, higher = more signal;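 note: Shh protein binding to compounds spotted on small-molecule microarray slides; score combines spot fluorescence intensity with signal-to-noise across triplicate slides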
# Chain of Streptavidin (Streptomyces avidinii) (P22629 whole entry, looked up): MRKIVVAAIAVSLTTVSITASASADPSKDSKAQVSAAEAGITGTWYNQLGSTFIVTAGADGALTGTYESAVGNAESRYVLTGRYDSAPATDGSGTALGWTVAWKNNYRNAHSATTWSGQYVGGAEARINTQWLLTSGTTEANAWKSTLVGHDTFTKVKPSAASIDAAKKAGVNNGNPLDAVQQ
# Chain of Torsin-1A (Homo sapiens) (O14656 whole entry, looked up): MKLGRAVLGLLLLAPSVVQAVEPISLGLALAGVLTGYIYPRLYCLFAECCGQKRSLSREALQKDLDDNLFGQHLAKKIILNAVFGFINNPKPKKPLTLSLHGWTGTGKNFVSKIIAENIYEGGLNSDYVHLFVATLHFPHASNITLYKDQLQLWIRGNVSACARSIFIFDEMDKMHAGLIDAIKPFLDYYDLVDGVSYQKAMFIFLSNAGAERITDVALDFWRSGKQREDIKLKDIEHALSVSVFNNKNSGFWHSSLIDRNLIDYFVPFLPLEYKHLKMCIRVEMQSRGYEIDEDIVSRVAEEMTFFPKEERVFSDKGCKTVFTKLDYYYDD
Structure (SMILES),composite z-score [1],z-score [2],z-score [3],z-score [4],z-score [5],composite z-score [6],composite z-score [7],composite z-score (Torsin-1A (Homo sapiens) [8]),composite z-score (Torsin-1A (Homo sapiens) [9]),composite z-score [10]
COCCOC(=O)N1C(=O)[C@@]2(c3cc(C#CC4(O)CCCCCC4)ccc31)[C@H](c1ccc(OCCO)cc1)N1[C@H](c3ccccc3)[C@H](c3ccccc3)OC(=O)[C@H]1[C@@H]2C(=O)Nc1nc2ccccc2s1,0.544,-1.39 (inactive),0.3 (inactive),-0.337 (inactive),0.138 (inactive),0.945,0.134,0.494,0.734,1.84
COC(=O)[C@@]1(Cc2ccc(F)cc2)[C@H]2c3cc(C(=O)N(C)C)n(Cc4ccc(O)c(OC)c4)c3C[C@H]2CN1C(=O)c1ccccc1,0.128,-2.65 (inactive),-1.24 (inactive),0.387 (inactive),0.0711 (inactive),0.575,-0.108,0.198,0.484,-0.556
NC(=O)[C@H]1[C@@H]2C(=O)O[C@@H](c3ccccc3)[C@@H](c3ccccc3)N2[C@@H](c2ccc(O)cc2)[C@]12C(=O)Nc1ccccc12,-0.355,-0.0816 (inactive),0.191 (inactive),-0.141 (inactive),0.272 (inactive),-1.08,-0.128,-1.54,-1.73,-0.96
COc1ccc([Si](C)(C)[C@@H]2[C@@H](CC(=O)N3Cc4ccccc4C[C@H]3CO)O[C@]3(C(=O)N(c4ccccc4)c4ccccc43)[C@H]2C)cc1,0.6,-4.81 (inactive),-0.751 (inactive),2.36 (inactive),0.931 (inactive),0.627,0.128,1.56,0.871,1.47
C=C(CCCC)C(=O)CC[C@H](OC(C)=O)c1ccc(OCCO)cc1,-0.624,-7.16 (inactive),-1.17 (inactive),5.09 (inactive),-0.361 (inactive),0.519,-0.308,-0.822,-0.514,-0.0938
COCCOC(=O)N1C(=O)[C@@]2(c3cc(C#CCC(C(=O)OC)C(=O)OC)ccc31)[C@H](c1ccc(O)cc1)N1[C@H](c3ccccc3)[C@H](c3ccccc3)OC(=O)[C@H]1[C@@H]2C(=O)NC[C@H](O)c1ccccc1,0.295,-2.04 (inactive),-0.0824 (inactive),-0.231 (inactive),-0.196 (inactive),1.7,-0.0774,0.941,0.468,0.49
CC(C)C(=C=CC[C@@H](O)c1cccc(OCCO)c1)C[C@@H](O)c1ccccn1,0.189,-0.846 (inactive),-0.382 (inactive),1.13 (inactive),-0.039 (inactive),-0.637,-0.13,-0.84,0.405,0.935
O=C1N(CCS(=O)(=O)c2ccccc2)Cc2ccccc2[C@@H]2OC(c3ccc(OCCCO)cc3)=N[C@]12CCS(=O)(=O)c1ccccc1,1.24,-1.5 (inactive),0.151 (inactive),3.2 (inactive),-0.897 (inactive),0.844,-0.108,0.827,1.51,1.4
CC(C)C[C@@H]1NC(=O)[C@@H]2C[C@H](C(=O)NCCCCCC[N+](C)(C)C)[C@H](c3cccc(OCCO)c3)N2C1=O,-0.391,-0.351 (inactive),-0.226 (inactive),-0.943 (inactive),-0.153 (inactive),-0.665,-0.128,-0.153,0.393,1.46
CCOC(=O)C1=C[C@@H](C(C)(C)C)N(S(=O)(=O)c2ccc(C)cc2)[C@H]1c1ccc(C)cc1,0.514,-5 (inactive),0.311 (inactive),-0.0137 (inactive),-0.1 (inactive),1.35,0.0857,0.392,0.361,1.7
C=CC[C@H](OC(=O)Nc1ccc(SC)cc1)c1ccc(OCCO)cc1,-0.348,-2.69 (inactive),-0.982 (inactive),8.61 (active),0.938 (inactive),-0.707,-0.112,0.25,0.154,1.68
COc1ccc([Si](C)(C)[C@H]2[C@H](CCO)O[C@@]3(C(=O)N(Cc4ccc(N5C(=O)c6ccccc6Oc6ccccc65)cc4)c4ccccc43)[C@@H]2C)cc1,-0.154,-5.43 (inactive),-1.75 (inactive),0.222 (inactive),-0.986 (inactive),-0.446,-0.0762,-1.08,-0.889,1.13
COC(=O)[C@@]1(Cc2ccccc2CN=[N+]=[N-])N=C(c2ccc(OCCCO)cc2)O[C@H]1c1ccccc1CN=[N+]=[N-],1.25,-4.34 (inactive),-0.166 (inactive),1.75 (inactive),-0.547 (inactive),-0.754,-0.154,-2.13,0.0755,-0.427
C=C(COC)/C(=C/C[C@@H](OC(=O)c1ccncc1)c1ccccc1OCCO)c1cc(C(=O)OC)ccc1OC,-0.146,-1.88 (inactive),0.454 (inactive),14.7 (active),3.84 (inactive),-0.409,-0.0762,0.758,-0.103,0.249
CN(C)C(=O)[C@@]1(CCC(=O)OC(C)(C)C)N=C(c2ccc(OCCCO)cc2)O[C@H]1c1ccccc1CN=[N+]=[N-],0.281,-0.292 (inactive),-0.0794 (inactive),0.148 (inactive),0.27 (inactive),0.457,0.0857,0.946,1.99,-0.733
COc1ccc(CCNC(=O)[C@@]2(Cc3ccccc3I)c3ccccc3C(=O)N(Cc3ccccc3Cl)[C@H]2c2ccc(CO)cc2)cc1,0.0402,-2.74 (inactive),-0.144 (inactive),0.0387 (inactive),0.752 (inactive),-0.555,0.502,-0.36,0.397,0.527
[N-]=[N+]=NCc1ccccc1[C@@H]1OC(c2ccc(OCCCO)cc2)=N[C@]1(Cc1ccccc1N=[N+]=[N-])C(=O)NCCN1CCOCC1,0.959,-3.14 (inactive),1.07 (inactive),0.895 (inactive),-1.78 (inactive),0.974,0.102,1.06,1.01,0.387
CC(C)CNC(=O)[C@@]1(C)c2ccccc2C(=O)N(Cc2cc(C(F)(F)F)cc(C(F)(F)F)c2)[C@H]1c1ccc(CO)cc1,-0.445,-3.12 (inactive),0.92 (inactive),0.414 (inactive),-0.578 (inactive),-0.366,-0.0987,-0.918,-0.267,-0.117
